Laboratory results as given in PubChem BioAssay AID1981 (Southern Research Specialized Biocontainment Screening …, 2009).
Hit rate of the full screen: of about 2,200 compounds, about 480 (22%) were called active. The rule behind the calls is not given here. The list is a sample of the results. Entries that show only a call come without a potency. Potency and affinity values are given separately.

Experiment: S. Typhimurium GFP fluorescence modified counterscreen for PhoP regulon inhibitor project dose response (AID 1981)
Details: 4 h; series mostly up to 150 µM

SMILES | outcome
COc1ccc(/C=C2\CN(Cc3ccccc3)C/C(=C\c3ccc(OC)cc3)C2=O)cc1 | inactive
Cc1cccc(C)c1NC(=O)CSc1nnc(NC(=O)CN2CCOCC2)s1 | inactive
O=C(N/N=C/c1cccn1-c1ccc([N+](=O)[O-])cc1)C(O)c1ccccc1 (stereo unspecified) | inactive
Cc1cc(C(=O)N/N=C/C=C/c2ccc3c(c2)OCO3)n[nH]1 | inactive
Cc1cc(C(=O)N/N=C/c2cccc([N+](=O)[O-])c2O)n[nH]1 | inactive
CN(C)C(=O)c1cn(N(C)c2ncc(C(F)(F)F)cc2Cl)c(=O)c2ccccc12 | inactive
Cc1ccc(-c2cc(-c3ccc(Cl)cc3)c(C#N)c(N)n2)o1 | inactive
CC(=O)c1cccc(NC(=O)NCc2ccco2)c1 | inactive
Nc1nc(-c2ccc(Br)cc2)cs1 | inactive
COc1ccc(-c2cc(N3CCCC3)n3ncnc3n2)cc1 | inactive
Cc1ccccc1NC(=S)N(CCCN1CCOCC1)Cc1ccccn1 | inactive
O=c1[nH]c2ccccc2n1C1=CCCC1 | inactive
CCn1c(Cc2c(C)[nH]c3ccccc23)n[nH]c1=S | inactive
Cc1cccc(C)c1NC(=O)CCCSc1nnc(-c2ccc(Cl)cc2)n1-c1ccccc1 | inactive
COc1ccccc1-c1cc(C(=O)Nc2cc(C)nn2-c2ccccc2)no1 | inactive
Cc1ccc(-n2nc(-c3ccc(N)cc3)cc2N)cc1 | inactive
O=C(OCC(=O)c1ccccc1Cl)c1cnccn1 | inactive
O=C(c1cc2ncc(Br)cn2n1)N1CCOCC1 | inactive
Cc1[nH]c2ccccc2c1C(O)CN1CCN(c2cccc(C(F)(F)F)c2)CC1 (stereo unspecified) | inactive
COc1cc(C2Nc3cccc4cccc(c34)N2)cc(OC)c1OC(C)=O | inactive
CC(=O)Oc1c2occc2cc2ccc(=O)oc12 | inactive
O=C(NCCNS(=O)(=O)c1cccc(C(F)(F)F)c1)c1cc(OCC(F)(F)F)ccc1OCC(F)(F)F | inactive
O=c1c(Br)c(Br)cnn1-c1ccccc1 | inactive
CCCOC(=O)C(C)n1cnc2sc(C)c(C)c2c1=O (stereo unspecified) | inactive
S=C(Nc1ccccc1)Nc1nc2ccccc2n1CCOc1ccc(Cl)cc1 | inactive

SMILES | outcome
Clc1ccc(OCCn2cnc3ccccc32)cc1 | inactive
COc1ccc(OCCSc2nnc3sc4ccccc4n23)cc1 | inactive
COc1ccc(C(=O)C(CO)Oc2ccccc2OC)cc1OC (stereo unspecified) | inactive
COc1ccccc1OCc1ccc(C(=O)N2CCN(C(=O)c3ccco3)CC2)cc1 | inactive
Cc1ccc(OCc2nc3ccccc3[nH]2)cc1 | inactive
COC(=O)Cn1c(C)nc2ccccc21 | inactive
CCOC(=O)CCC(NC(=O)c1ccc(NCN2C(=O)CCC2=O)cc1)C(=O)OCC (stereo unspecified) | inactive
CC(=O)c1c(C)nc(-c2ccc(Cl)cc2)nc1N=CN(C)C | inactive
Cc1cccc(C=Nc2ccc3c(c2)oc2ccccc23)c1O | inactive
CCc1cccc2c(C#N)cn(CC(=O)NCCOC)c12 | inactive
C/C(=N\n1nnnc1Nc1ccccc1)c1ccc(N)cc1 | inactive
Cc1ccc2c(c1)C(c1ccccc1)NCC(=O)N2 (stereo unspecified) | inactive
Cc1cc(C)nc(NC(=O)Cc2cccs2)n1 | inactive
COc1ccc(/C=C/C(=O)O)cc1COc1cccc(C)c1 | inactive
Cc1cccc(OCC(=O)NNc2c3ccccc3nc3ccccc23)c1 | inactive
C=CCN=C(NC#N)SCc1ccccc1Cl | inactive
Cc1cc(C)c(NC(=O)COc2ccccc2C(=O)Nc2ccc3c(c2)oc2ccccc23)c(C)c1 | inactive
O=C1Nc2ccccc2/C1=C/c1cnc[nH]1 | inactive
Cc1ccccc1OCCCCCn1ccnc1 | inactive
Cc1nn(-c2ccccc2)c2sc(-c3n[nH]c(=S)o3)cc12 | inactive
COc1ccc(OC)c(S(=O)(=O)N2c3cc(F)ccc3CCC2C)c1 (stereo unspecified) | inactive
Cc1cccc(Sc2c([N+](=O)[O-])ncn2C)c1 | inactive
Clc1ccc(OCCn2ccnc2)c2ccccc12 | inactive
Cc1ccc(C(=O)COC(=O)CNS(=O)(=O)c2ccccc2)cc1[N+](=O)[O-] | inactive
O=C1/C(=C/c2ccccc2)NC(=S)N1C(c1ccccc1)c1ccccc1 | inactive

SMILES | outcome
Cc1cc(C(=O)NNC(=S)NC(=O)/C=C/c2ccccc2Cl)n[nH]1 | inactive
CN(c1ccccc1)S(=O)(=O)c1cc(C(=O)Nc2nc3ccccc3[nH]2)ccc1Cl | inactive
COC(=O)CSc1nnc(-c2ccco2)n1Cc1ccco1 | inactive
Cc1ccccc1Cn1c(=N)n(CC(=O)c2ccco2)c2ccccc21 | inactive
O=C(CN1CCCCC1)Nc1cccc(Br)c1 | inactive
NC(=O)c1oc2ccccc2c1NC(=O)CN1CCCCC1 | inactive
O=C(CSc1nnc2n(C3CCCCC3)c(=O)c3ccccc3n12)OC1CCCCC1 | inactive
OC(COc1ccc2ccccc2c1Br)Cn1ccnc1 (stereo unspecified) | inactive
COc1cc(C)ccc1OCCCOc1ccccc1Br | inactive
COc1cccc(NC(=O)Cn2c(=O)n(CCCC(=O)NCc3ccco3)c(=O)c3ccccc32)c1 | inactive
Cc1ccc(N(CC(=O)N/N=C/c2ccco2)S(=O)(=O)c2ccccc2)cc1 | inactive
CCCc1ccc(C(=O)CCC(=O)O)cc1 | inactive
Nc1nonc1C(=O)NCCN=Cc1cc(Cc2ccccc2)cc(Br)c1O | inactive
Nc1nonc1-n1nnc(C(=O)N/N=C/c2ccc(Br)cc2)c1CSC1=NCCS1 | inactive
COc1cccc(C=NCCNC(=O)c2nonc2N)c1O | inactive
CC(C)n1cc(C(=O)N2CCCC(N3CCN(c4ccc(F)cc4)CC3)C2)cn1 (stereo unspecified) | inactive
O=C(CSc1nc2ccccc2o1)Nc1ccc(N2CCOCC2)c(Cl)c1 | inactive
O=C(c1ccccc1)N1CCSC1=S | inactive
CC1(C)CC(=O)C(/C=N/c2ncccc2C(=O)O)=C(O)C1 | inactive
CCCCCn1c(N)c(C(=O)NCc2cccs2)c2nc3ccccc3nc21 | inactive
O=C(c1ccc2nc(N3CCOCC3)sc2c1)N1CCC(Cc2ccccc2)CC1 | inactive
COc1ccc(-c2nnn(CC(=O)N(Cc3ccco3)C(C(=O)NCC3CCCO3)c3ccco3)n2)cc1 (stereo unspecified) | inactive
C#CC(=O)N(c1cc(OC)ccc1OC)C(C(=O)NC1CCCC1)c1cccs1 (stereo unspecified) | inactive
CCC(C)NC(=O)c1ccccc1NC(=O)C(C)N(c1ccccc1)S(C)(=O)=O (stereo unspecified) | inactive
Nc1nc(-c2ccc3c(c2)OCCO3)cs1 | inactive

SMILES | outcome
CN(C)c1ccc(Nc2nc(-c3cccnc3)cs2)cc1 | inactive
CCn1c2ccccc2c2cc(N)ccc21 | inactive
CCc1cccc(NC(=O)Nc2cccs2)c1 | inactive
COc1ccc(N=c2cc(-c3ccc(OC)cc3)oc3ccccc23)cc1 | inactive
CCCNC(=O)CSc1nnc(C)s1 | inactive
Cn1ccnc1C(O)c1ccc(OCc2ccccc2)cc1 (stereo unspecified) | inactive
CSc1nnc2c3c4c(sc3nc(-n3nc(C)cc3C)n12)COC(C)(C)C4 | inactive
COc1ccc(NC(=O)c2ccc(OC)cc2)cc1 | inactive
FC(F)(F)C1=CC(c2ccc(Br)cc2)=NCCN1 | inactive
N=c1scc(-c2ccccc2)n1/N=C/c1ccco1 | inactive
COc1ccc(-c2nnc(SCCC(=O)O)n2-c2ccccc2)cc1 | inactive
O=C(NCCNc1ccc([N+](=O)[O-])cc1C(F)(F)F)c1cccc(F)c1 | inactive
Oc1ccc(Br)cc1-c1nc2cnccn2c1NC1CCCCC1 | inactive
O=C1CCCc2nc(N3CCN(Cc4ccccc4)CC3)ncc21 | inactive
COc1ccccc1CC1(C)NC(=O)N(CC(=O)N2CC(C)OC(C)C2)C1=O (stereo unspecified) | inactive
Cc1ccccc1OCCSCc1nc2ccccc2[nH]1 | inactive
O=C(Nc1ccc(S(=O)(=O)Nc2nccs2)cc1)c1cc(-c2ccccc2)nc2ccccc12 | inactive
Cc1ccc(C(=O)c2ccccc2C(=O)O)c(O)c1 | inactive
CC(CN1CCOCC1)C(=O)c1ccccc1 (stereo unspecified) | inactive
Cc1cc(C(=O)NCc2cccs2)cs1 | inactive
CCCc1cc(N2CCN(c3ccccn3)CC2)n2nc(C)c(-c3ccccc3)c2n1 | inactive
COc1ccc(CNc2nc3c(c(=O)[nH]c(=O)n3C)n2CCCc2ccccc2)cc1 | inactive
COc1nc(-c2ccccc2)ccc1-c1noc(C)n1 | inactive
NCCCCCc1nnc(SCc2ccc(Cl)cc2Cl)o1 | inactive
Cc1ccc([N+](=O)[O-])cc1-c1ccc(/C=C(\C#N)c2[nH]nc(N)c2C#N)o1 | inactive

SMILES | outcome
CNC(=O)CN(c1ccc(F)cc1)S(=O)(=O)c1cc(C)ccc1OC | inactive
CCN1C(=O)N/C(=C/c2ccc(Sc3ccc(C)cc3)o2)C1=O | inactive
O=C(CCCCCNc1nc(=S)[nH]c2ccccc12)NCCc1c[nH]c2ccccc12 | inactive
Cc1ccc2nc(NNC(=O)c3ccc(S(=O)(=O)N4CCc5ccccc5C4)cc3)sc2c1 | inactive
C=CCNCC#CCOc1ccc(OC)cc1 | inactive
Cn1cccc1C(=O)OCc1csc(-c2ccccc2)n1 | inactive
Cc1ccc(S(=O)(=O)NCc2ccc(C(=O)N3CCN(c4ccccn4)CC3)cc2)cc1 | inactive
O=C(CCCN1Cc2ccccc2C1)c1ccc(F)cc1 | inactive
CCOC(=O)N1CCC(NC(=O)CCC(=O)c2ccccc2)CC1 | inactive
CN1C(=S)N(c2ccccc2)C(=O)/C1=C/c1ccco1 | inactive
Cc1ccc(C(=O)Nc2ccccc2C(N)=O)o1 | inactive
COc1cccc(-n2c(SCc3cc(=O)oc4cc(O)c(O)cc34)nc3ccccc3c2=O)c1 | inactive
Cc1cccc(-n2c(N)cc(=O)[nH]c2=S)c1 | inactive
C/C(=N\NC(=O)c1ccccc1)c1ccc2c(c1)OCO2 | inactive
CCOc1ccccc1NS(=O)(=O)c1ccc(Br)s1 | inactive
O=C(COc1ccc(Br)cc1Cl)NC(=O)NCc1ccccc1 | inactive
Clc1ccc(OCCCn2ccnc2)c(Br)c1 | inactive
Clc1cc(Br)ccc1OCCn1ccnc1 | inactive
CCCCNCCCOc1cccc(Cl)c1Cl | inactive
Clc1ccc(Nc2ccc(NCc3ccccc3)nn2)cc1 | inactive
CC(C)NCCCOc1ccc(Cl)cc1Br | inactive
